Out of some 69,000 compounds screened, about 420 (0.61%) showed an effect of 50% or more. Only a selection was taken, and strong results are over-represented in it overall.
biological target: T1, Histidine--tRNA ligase (Leishmania infantum) (UniProt A4I591); assay: Leishmania infantum Histidine tRNA synthetase (LdHisRS); assay type: functional; set-up: scale not given: in the data most compounds retested in dose-response had high values; details: 30 µM
T1 sequence (whole entry): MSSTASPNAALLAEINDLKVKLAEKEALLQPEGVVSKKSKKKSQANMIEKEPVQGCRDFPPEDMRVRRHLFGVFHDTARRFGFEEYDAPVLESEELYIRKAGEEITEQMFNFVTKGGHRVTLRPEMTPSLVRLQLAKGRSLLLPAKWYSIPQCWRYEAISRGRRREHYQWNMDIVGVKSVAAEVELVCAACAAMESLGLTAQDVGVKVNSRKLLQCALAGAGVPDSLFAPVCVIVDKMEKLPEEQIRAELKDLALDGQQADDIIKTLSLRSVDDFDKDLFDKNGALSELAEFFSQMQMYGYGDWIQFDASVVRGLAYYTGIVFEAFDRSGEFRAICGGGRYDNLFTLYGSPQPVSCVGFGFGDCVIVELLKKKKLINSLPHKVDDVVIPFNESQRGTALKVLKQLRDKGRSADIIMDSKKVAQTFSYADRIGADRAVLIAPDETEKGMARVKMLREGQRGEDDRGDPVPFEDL

SMILES	Percent Effect [%]
COc1cc(CNc2cnn(C)c2)cc2c1OCCO2	53.6
CN1[C@@H](C(=O)NCC2CC2)C[C@@H]2CN(Cc3ccsc3)C[C@@H]21	11.9
c1cnc(N2CCC3(CC2)CN(CC2CC2)c2ccccc23)nc1	70.7
Cc1nccc(-c2cccc(NCC(=O)N3CCCCCCC3)c2)n1	-19.7
CCN1C[C@H]2C3(CCN(S(=O)(=O)CC)CC3)CC[C@@]2(C(=O)N(C)C)C1	7.69
CC(C)CNC(=O)[C@H]1C[C@@H]2CN(C(=O)NCC3CCCCC3)C[C@H]1O2	17.2
Cc1ccc(OCCC(=O)NC2CC(=O)N(C)C2)cc1C (stereo unspecified)	12.7
Cc1nnc(N2C[C@H](OCc3cccnc3)[C@H]3OCCC[C@H]32)s1	24.3
Cc1cc(C(=O)Nc2cccn(Cc3ccc(F)cc3)c2=O)no1	20.4
CNC(=O)[C@@H]1COC[C@H]2CN(C(=O)c3ccc(OC)cc3)C[C@H]21	8.77
Cn1cc(NC(=O)N2CCC(OCc3ccccc3)CC2)ccc1=O	103
Cc1nnc([C@@]23CCO[C@@H]2CCN(Cc2cccc4ccccc24)C3)o1	5.94
O=C(CC1CC1)N[C@@H]1CN(Cc2ccoc2)C[C@@H]2CCCO[C@@H]21	-31.4
CN(C[C@@H]1CCC[C@@H]2CN(c3ncccn3)C[C@@H]21)C1CC1	23.3
Cc1nc(CO[C@H]2CN(C(=O)c3cccn3C)[C@@H]3COC[C@H]23)cs1	-6
Cc1nc(-c2ccc(CC(=O)N3CCN(C(=O)C4CC4)CC3)cc2)cs1	21.2
O=C1[C@H]2CN(S(=O)(=O)C3CC3)C[C@H]2CN1Cc1cccnc1	2.74
Cc1nnsc1C(=O)N1CC[C@H](c2ccccc2)[C@@H]2[C@H]1CCCCN2C	7.29
COc1ncc(-c2cc(NC3CCCC3)nc3[nH]ccc23)c(OC)n1	21.3
CCn1ncc(CN2C[C@@H]3CCCN3C[C@H]2CCSC)c1C	-58
CSc1ccc(C(CN)N2CCc3sccc3C2)cc1 (stereo unspecified)	71.4

SMILES	Percent Effect [%]
COc1ncc(-c2cc(-c3ccn(C)c3)nc(N)c2C#N)cn1	35.4
c1cncc(-c2ccc3c(c2)CCC32CCN(Cc3ccco3)CC2)c1	44
COCc1cccc(NCc2cccnc2)c1	6.67
COc1ccc(-n2c(CCC(=O)O)nc3ccccc32)cc1CO	60
O=C(Nc1cccn(CC(F)(F)F)c1=O)c1ccncc1F	17.1
CNC(=O)[C@@]12CCO[C@@H]1CCN(S(=O)(=O)c1cc(C)cc(C)c1)C2	13
NC(=O)C1CCCN(Cc2c(-c3ccco3)[nH]c3ncccc23)C1 (stereo unspecified)	55.6
O=C1NCCN1C1CCCN(Cc2coc(-c3cccs3)n2)C1 (stereo unspecified)	13.4
CN1C[C@@H]2CN(C(=O)NCc3cccc(F)c3)CCC[C@]2(C(=O)O)C1	6
Cc1cccc(CN2C[C@@H]3OCCN(CC(=O)N(C)C)[C@@H]3C2)c1	13.5
COc1ccc(C(NCc2cccc(O)c2)C2CC2)cc1 (stereo unspecified)	69.6
O=C(NCc1ccco1)[C@@]12CCO[C@@H]1CCN(CC1CCOCC1)C2	20
COC[C@@]12CCC[C@@H]1CN(C(=O)CN(C)C)C2	5.77
N#Cc1ccc(CNCC2(c3ccccc3)CCOCC2)cc1	42.9
COc1cccc(C(=O)N2C[C@@H](c3ccccc3)[C@@H]3NCCCC[C@@H]32)c1	10.3
Cc1ccccc1CN1C[C@@H]2COC[C@]2(CNC(=O)C2CCC2)C1	13.9
Cc1nc(CN2C[C@@H]3CN(C(=O)C4(C#N)CC4)C[C@@H]3C2=O)cs1	26.5
COCCN1C(=O)[C@H]2CC[C@@H]1CN(C(=O)COc1ccc(F)c(Cl)c1)C2	-13.3
CCOC1CCN(C(=O)Nc2ccc(=O)n(C)c2)CC1	114
COc1cc(F)c(NCc2nc3ccccc3n2C)cc1OC	78.3
Cc1nc(C)n(CC2CCCN2Cc2nc3ccccc3nc2C)n1 (stereo unspecified)	17.6

SMILES	Percent Effect [%]
O=C(Nc1c(N2CCCC2)cccc1N1CCCC1)c1cnccn1	30.8
CC(=O)N1CCN(C(=O)Nc2ccc(Cl)cc2)[C@H]2CS(=O)(=O)C[C@H]21	8.2
O=C(NCc1cccs1)[C@]12COC[C@H]1CN(c1ncccn1)C2	5.26
CN(C(=O)c1ccccn1)c1nc2c(s1)CCc1c-2cnn1C	103
O=C(c1ccoc1)N1C[C@@H]2OCCN(c3ncccn3)[C@@H]2C1	15.3
NCc1ccnc(Oc2ccc(F)cc2)c1	30.1
CCN1c2ccc(-c3cncn3CC(=O)NC(C)(C)C)cc2CC1C (stereo unspecified)	42.1
Cc1ccc(CN2CC[C@@H]3OCCN(Cc4ccncc4)[C@H]3CC2)s1	15.1
CCS(=O)(=O)NC[C@]12COC[C@H]1CN(CCc1ccccc1)C2	2.63
COCCNC(=O)[C@H]1CC[C@@H]2[C@@H](CCN2S(C)(=O)=O)O1	22.9
O=C([C@H]1C[C@@H]2CN(c3ncc(F)cn3)C[C@H]1O2)N1CCOCC1	5.94
CCc1ccc2c(C3CN(CC4CCC4)C3)ncn2c1	69.8
CNc1nc2c(s1)C(c1cc(Cl)ccc1F)CC(=O)N2 (stereo unspecified)	42.5
Cc1nc([C@@H]2C[C@H]3CN(Cc4scnc4C)C[C@H]3O2)no1	17.1
COc1ccc(NC(=O)Cn2nc(C)c(C(C)=O)c2C)cc1	52.2
Cn1ccc(CS(=O)(=O)Cc2cccc(F)c2)cc1=O	18.8
Cc1ccc(NC2CCN(C(=O)CCc3ccco3)CC2)nn1	27.7
CNC(=O)NC(=O)CN1CCN(CC2CC2)c2ccccc21	31.2
Cc1csc(C2(NCc3csc(C4CC4)n3)CCCC2)n1	8.6
